Reference: the OligoGym collection

These sequences were tested against NCAPG2 (assay: pooled miR-30 sensor sort-seq; sequence = guide strand). Conditions: shRNA.
TTGATGGTGAAAGTAACTCAGA was tested, and the sensor-assay potency score (higher = more potent) was -1.15.
Work on TTGCAAAAACTCTCCAACCAGC yielded a sensor-assay potency score (higher = more potent) of -0.983.
AACATCTTTACACACAGTCAGG gave a sensor-assay potency score (higher = more potent) of -1.69.
In the case of TATAATAACACATTCCAGTAGG, the sensor-assay potency score (higher = more potent) is reported as -0.388.
TTCAATGCTATCCTCTTCCAAA gave a sensor-assay potency score (higher = more potent) of -0.814.
Sequence TTGTCGTGGAGACTGTATCTGA has a sensor-assay potency score (higher = more potent) of -0.323.
Work on TAAGCAATGACGAATAACGTGA yielded a sensor-assay potency score (higher = more potent) of 0.14.
In the case of TTCTGAGCAGAACTTGTGCTGA, the sensor-assay potency score (higher = more potent) is reported as -0.264.

These sequences were tested against NCF1 in the same assay as above. Conditions: shRNA.
TGGAACTCGTAGATCTCGGTGA showed a sensor-assay potency score (higher = more potent) of 0.128.
Sequence TTGGTGCTCTCGCTGCAGCGGT has a sensor-assay potency score (higher = more potent) of -1.07.
Work on TTTTGCAGGTACATGGACGGGA yielded a sensor-assay potency score (higher = more potent) of 0.437.
TTCATCTGACAGAACCACCAAC gave a sensor-assay potency score (higher = more potent) of -0.468.
TTCCGCTTGGTGCTCTCGCTGC was tested, and the sensor-assay potency score (higher = more potent) was -1.
Sequence TTATGGAACTCGTAGATCTCGG has a sensor-assay potency score (higher = more potent) of -0.843.
With TTTTTTGTCTGGTTGTCCGTGG the sensor-assay potency score (higher = more potent) was 0.905.
For TCTGACAGAACCACCAACCGCT, the sensor-assay potency score (higher = more potent) was 0.511.
TTTGTCTGGTTGTCCGTGGGGA was tested, and the sensor-assay potency score (higher = more potent) was 0.0821.
TAGATCTCGGTGAAGCGCCGGT gave a sensor-assay potency score (higher = more potent) of 0.272.
Sequence AACATGTACACATAGTGCTGGC has a sensor-assay potency score (higher = more potent) of -0.578.
TAAGGTTTTATGGAACTCGTAG gave a sensor-assay potency score (higher = more potent) of 0.251.

These sequences were tested against NCR3 in the same assay as above. Conditions: shRNA.
Sequence TGGAACCACCTCATCTCGGAAC has a sensor-assay potency score (higher = more potent) of -1.16.
TCTCGGAACCACGTGACGGAGC was tested, and the sensor-assay potency score (higher = more potent) was -0.976.
In the case of TCTTTCTCCACCACCAGCCGAG, the sensor-assay potency score (higher = more potent) is reported as -1.09.
Sequence TTCCAGGTCAGACATTTGCCCT has a sensor-assay potency score (higher = more potent) of -1.63.
In the case of TTCTTTCTCCACCACCAGCCGA, the sensor-assay potency score (higher = more potent) is reported as -1.65.
In the case of TTTGCCCTGGTAATAGACGGTG, the sensor-assay potency score (higher = more potent) is reported as -0.728.
For ACTCTGCACACGTAGATGCTGG, the sensor-assay potency score (higher = more potent) was -1.18.
Sequence ATGTTCTTTCTCCACCACCAGC has a sensor-assay potency score (higher = more potent) of -2.11.
TAGCTGAGGATGTTCTTTCTCC gave a sensor-assay potency score (higher = more potent) of -0.477.
TATTGGGTGAATGACAGTGTTC showed a sensor-assay potency score (higher = more potent) of -1.59.
TCCAGGTCAGACATTTGCCCTG gave a sensor-assay potency score (higher = more potent) of -1.34.
Work on AAGCTGACAGCATAGAATCCAG yielded a sensor-assay potency score (higher = more potent) of -0.853.

These sequences were tested against NCSTN in the same assay as above. Conditions: shRNA.
Work on TTAAACAGGAGCAAGAAGCTTC yielded a sensor-assay potency score (higher = more potent) of -0.218.
TTGGAGTAAACACCAAACCCAT gave a sensor-assay potency score (higher = more potent) of -1.26.
With AAGACAAACATGACATTGCGGG the sensor-assay potency score (higher = more potent) was -0.588.
TATATCTTCCTCTCCACTGAGT was tested, and the sensor-assay potency score (higher = more potent) was -0.425.
With TCGAGCTCGAAGAAATCGCTGC the sensor-assay potency score (higher = more potent) was 0.0428.
Sequence TCAGCCTGAACTGTGTCGCTGA has a sensor-assay potency score (higher = more potent) of 0.319.
For TAGCATGCTCCACACATTGTAA, the sensor-assay potency score (higher = more potent) was -1.37.
TTCCACTGTATTTCTCTGCAGT showed a sensor-assay potency score (higher = more potent) of 0.342.
